Calls of active or inactive are those of the source.
What was measured:
[1] = binders of probe aFSTL3 on microarray, primary screen, stem cell growth factor project, biochemical, small-molecule microarray, fluorescence 635/667 (AID 1064); settings: higher = more signal;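 further: measures binding of the biotinylated anti-FSTL3 antibody to printed compounds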
[2] = binders from COS7 lysate, DM2A8 probe, primary screen, torsin A project, cell lysate, small-molecule microarray, fluorescence 635/667 (AID 1065); settings: higher = more signal, COS7 lysate expressing mutant human TOR1A
[3] = binders of probe aFGF2 on microarray, primary screen, stem cell growth factor project, biochemical, small-molecule microarray, fluorescence 635/667 (AID 1067); settings: higher = more signal;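 further: measures binding of biotinylated aFGF2 protein to printed compounds on slides; z-score merges feature fluorescence and signal-to-noise across triplicate slides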
[4] = binders of probe aFGF10 on microarray, primary screen, stem cell growth factor project, biochemical, small-molecule microarray, fluorescence 635/667 (AID 1071); settings: higher = more signal;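 further: score merges 667 nm spot intensity and signal to noise from triplicate slides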
[5] = molecular target: Neurogenic locus notch homolog protein 2 (Homo sapiens) (UniProt Q04721); test: Notch2 binders on small-molecule microarrays, primary screen, biochemical, small-molecule microarray, 635 nm fluorescence, stem cell growth factors (AID 1073); settings: Notch2 binding, higher = more signal
[6] = molecular target: Pro-neuregulin-1, membrane-bound isoform (Homo sapiens) (UniProt Q02297); test: NRG1 binders on small-molecule microarrays, primary screen, psychiatric disease protein project, biochemical, small-molecule microarray, fluorescence 635/667 (AID 1075); settings: NRG1 binding, 635 nm fluorescence, higher = more signal;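 further: score combines 667 nm spot fluorescence with signal to noise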
[7] = test system: Neuregulin-1 EGF-like domain; test: binders of neuregulin-1 EGF-like domain, primary screen, biochemical, small-molecule microarray, 635 nm fluorescence (AID 1081); settings: small-molecule microarray binding, higher = more signal;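 further: binding of the protein to compounds printed on small-molecule microarray slides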
[8] = FRG1 promoter luciferase signal modulators, primary screen, FRG1 inhibition for FSHD, cell-based, C2C12 myotubes, firefly/Renilla luciferase, luminescence (AID 1084); settings: higher = more signal, called active from +8 up or from −8 down
[9] = binders of probe aFST on microarray, primary screen, stem cell growth factor project, biochemical, small-molecule microarray, fluorescence 635/667 (AID 1086); settings: higher = more signal;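 further: score merges 667 nm fluorescence with signal-to-noise of each printed compound spot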
[10] = binders of probe aHhip on microarray, primary screen, stem cell growth factor project, biochemical, small-molecule microarray, fluorescence 635/667 (AID 1087); settings: higher = more signal;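 further: score merges spot fluorescence at 667nm with spot signal to noise ratio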
[11] = test system: PRMT1 (protein arginine N-methyltransferase 1); test: PRMT1 binders on small-molecule microarrays, primary screen, biochemical, small-molecule microarray, 635 nm fluorescence (AID 1088); settings: small-molecule microarray binding, higher = more signal;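 further: binding of Prmt1 protein to compounds spotted on small-molecule microarray slides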
[12] = yeast growth modulation, basal conditions, primary screen, YJM789 clinical isolate, OD600, 24 h (AID 1089);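 further: growth of clinical yeast isolate S. cerevisiae YJM 789 seeded 1000 cells per well; test concentration not given here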; settings: S. cerevisiae YJM789 growth, higher = more signal, called active from +8 up or from −8 down
[13] = fission yeast growth modulation, primary screen, strain 972, OD600, 24 h, no modulator (AID 1090);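 further: basal condition with compound alone and no growth modifier present; test concentration not given here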; settings: S. pombe 972 growth, higher = more signal, called active from +8 up or from −8 down
[14] = S. cerevisiae growth modulation with rapamycin, primary screen, strain BY4716, OD600, 96 h (AID 1091); settings: higher = more signal, called active from +8 up or from −8 down; further: test concentration not given here
[15] = molecular target: Torsin-1A-interacting protein 2 (Homo sapiens) (UniProt Q8NFQ8); test: LULL1 binders on small-molecule microarray, primary screen, cell lysate, human LULL1 lysate, 635/667 nm fluorescence (AID 1092); settings: hLULL1 lysate binding, 635 nm fluorescence, higher = more signal;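 further: probe is lysate of COS7 cells overexpressing human LULL1; score merges per-feature 667 nm fluorescence with signal-to-noise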
[16] = E. coli growth modulation, two-sided OD650, primary screen, E. coli filamentation project, strain DRC41, 24 h (AID 1093); settings: OD650, 24 h, higher = more signal, called active from +8 up or from −8 down;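 further: MC1000 strain lacking acrAB efflux and sulA so SOS filamentation is blocked; test concentration not given here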
[17] = small-molecule microarray binders of probe aLefty2, primary screen, biochemical, biotinylated probe, 635/667 nm fluorescence (AID 1094); settings: higher = more signal;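 further: score merges spot fluorescence near 667 nm with spot signal-to-noise ratio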
[18] = test system: Noggin (protein binding on small-molecule microarray); test: Noggin binders on small-molecule microarray, primary screen, biochemical, 635/667 nm fluorescence (AID 1095); settings: 635 nm fluorescence, higher = more signal;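 further: score merges 667 nm feature fluorescence with signal to noise over triplicate slides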
[19] = molecular target: Neurogenic locus notch homolog protein 3 (Homo sapiens) (UniProt Q9UM47); test: NOTCH3 binders on small-molecule microarray, primary screen, biochemical, 635/667 nm fluorescence (AID 1096); settings: NOTCH3 binding, 635 nm fluorescence, higher = more signal
[20] = small-molecule microarray binders of probe aEGFR, primary screen, biochemical, biotinylated probe, 635/667 nm fluorescence (AID 1097); settings: higher = more signal;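 further: probe is a biotinylated anti-EGFR antibody binding compounds printed on slides; score combines fluorescence near 667 nm and signal to noise of each spot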

Neurogenic locus notch homolog protein 2 (Homo sapiens), sequence (Q04721 whole entry, looked up, canonical isoform): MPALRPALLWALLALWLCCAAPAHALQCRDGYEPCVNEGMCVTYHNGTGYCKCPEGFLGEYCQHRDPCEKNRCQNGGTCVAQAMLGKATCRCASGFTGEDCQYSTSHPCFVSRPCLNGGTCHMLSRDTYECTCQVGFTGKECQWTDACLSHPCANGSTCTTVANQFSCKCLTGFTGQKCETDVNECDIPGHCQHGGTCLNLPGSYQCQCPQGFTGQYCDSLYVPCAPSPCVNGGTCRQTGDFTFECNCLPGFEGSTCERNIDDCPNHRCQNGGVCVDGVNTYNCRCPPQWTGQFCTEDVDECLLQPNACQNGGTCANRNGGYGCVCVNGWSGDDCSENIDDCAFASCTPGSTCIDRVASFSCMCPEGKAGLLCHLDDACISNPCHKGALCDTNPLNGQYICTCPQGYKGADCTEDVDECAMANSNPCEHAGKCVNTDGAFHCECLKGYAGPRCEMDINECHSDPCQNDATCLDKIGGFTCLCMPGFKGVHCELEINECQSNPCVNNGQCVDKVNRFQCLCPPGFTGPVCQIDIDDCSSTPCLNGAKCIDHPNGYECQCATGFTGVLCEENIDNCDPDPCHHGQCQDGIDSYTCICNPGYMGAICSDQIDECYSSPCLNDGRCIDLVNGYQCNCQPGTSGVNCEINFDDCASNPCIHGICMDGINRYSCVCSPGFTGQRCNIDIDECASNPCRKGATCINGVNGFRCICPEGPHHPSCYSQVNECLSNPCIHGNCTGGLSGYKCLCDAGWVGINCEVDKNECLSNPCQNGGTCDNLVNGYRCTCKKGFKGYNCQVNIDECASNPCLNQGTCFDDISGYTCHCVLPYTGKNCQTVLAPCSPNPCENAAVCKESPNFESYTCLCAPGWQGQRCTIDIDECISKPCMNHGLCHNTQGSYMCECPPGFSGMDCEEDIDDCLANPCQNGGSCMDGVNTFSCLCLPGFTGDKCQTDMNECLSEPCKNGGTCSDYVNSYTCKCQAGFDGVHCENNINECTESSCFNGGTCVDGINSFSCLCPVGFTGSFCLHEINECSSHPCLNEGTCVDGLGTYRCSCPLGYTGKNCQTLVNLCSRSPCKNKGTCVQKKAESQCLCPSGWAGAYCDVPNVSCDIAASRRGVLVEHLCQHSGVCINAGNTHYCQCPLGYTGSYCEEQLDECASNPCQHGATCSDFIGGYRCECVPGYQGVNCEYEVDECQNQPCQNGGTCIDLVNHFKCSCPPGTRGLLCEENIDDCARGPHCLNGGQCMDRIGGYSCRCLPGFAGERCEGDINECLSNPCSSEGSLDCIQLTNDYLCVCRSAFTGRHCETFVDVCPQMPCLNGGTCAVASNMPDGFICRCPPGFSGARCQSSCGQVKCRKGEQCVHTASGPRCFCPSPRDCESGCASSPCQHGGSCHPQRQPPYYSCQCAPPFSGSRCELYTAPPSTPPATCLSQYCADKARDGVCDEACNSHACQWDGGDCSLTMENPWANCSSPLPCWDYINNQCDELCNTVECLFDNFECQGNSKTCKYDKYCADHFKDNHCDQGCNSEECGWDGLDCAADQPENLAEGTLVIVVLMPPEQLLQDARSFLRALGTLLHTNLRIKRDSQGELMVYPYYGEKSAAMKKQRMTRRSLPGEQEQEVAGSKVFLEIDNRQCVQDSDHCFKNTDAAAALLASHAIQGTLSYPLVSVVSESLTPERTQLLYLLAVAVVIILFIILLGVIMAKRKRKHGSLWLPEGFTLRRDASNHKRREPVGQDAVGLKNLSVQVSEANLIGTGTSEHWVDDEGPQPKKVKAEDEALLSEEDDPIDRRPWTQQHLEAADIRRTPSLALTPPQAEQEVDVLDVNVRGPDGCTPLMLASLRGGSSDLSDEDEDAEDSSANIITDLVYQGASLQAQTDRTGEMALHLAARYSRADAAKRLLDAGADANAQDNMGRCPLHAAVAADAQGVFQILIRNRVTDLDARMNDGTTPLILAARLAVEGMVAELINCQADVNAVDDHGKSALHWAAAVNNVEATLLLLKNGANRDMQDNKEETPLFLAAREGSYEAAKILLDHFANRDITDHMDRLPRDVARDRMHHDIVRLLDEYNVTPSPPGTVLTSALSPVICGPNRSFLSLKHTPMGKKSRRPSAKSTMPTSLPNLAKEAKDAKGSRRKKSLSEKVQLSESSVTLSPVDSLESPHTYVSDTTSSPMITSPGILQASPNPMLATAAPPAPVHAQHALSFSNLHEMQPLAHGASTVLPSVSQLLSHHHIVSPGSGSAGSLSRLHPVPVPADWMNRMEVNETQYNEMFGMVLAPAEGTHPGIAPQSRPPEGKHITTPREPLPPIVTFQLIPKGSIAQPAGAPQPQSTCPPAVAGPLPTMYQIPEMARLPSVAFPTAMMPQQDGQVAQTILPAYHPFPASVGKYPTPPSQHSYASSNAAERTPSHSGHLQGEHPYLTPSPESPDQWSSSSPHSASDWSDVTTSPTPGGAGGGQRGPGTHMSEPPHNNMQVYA
Torsin-1A-interacting protein 2 (Homo sapiens), sequence (Q8NFQ8 whole entry, looked up): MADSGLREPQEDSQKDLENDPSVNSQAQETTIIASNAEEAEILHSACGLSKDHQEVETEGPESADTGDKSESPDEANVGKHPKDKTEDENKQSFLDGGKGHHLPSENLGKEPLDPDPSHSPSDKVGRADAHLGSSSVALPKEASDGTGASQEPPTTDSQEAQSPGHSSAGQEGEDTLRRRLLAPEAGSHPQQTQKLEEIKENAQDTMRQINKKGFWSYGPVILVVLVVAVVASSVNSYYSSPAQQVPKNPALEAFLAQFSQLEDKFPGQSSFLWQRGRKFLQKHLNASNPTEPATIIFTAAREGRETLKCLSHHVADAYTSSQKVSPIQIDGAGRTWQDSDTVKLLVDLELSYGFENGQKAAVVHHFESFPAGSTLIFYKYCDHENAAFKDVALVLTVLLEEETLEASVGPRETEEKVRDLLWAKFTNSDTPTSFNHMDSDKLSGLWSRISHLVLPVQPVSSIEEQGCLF
Pro-neuregulin-1, membrane-bound isoform (Homo sapiens), sequence (Q02297 whole entry, looked up, the tested form may be a part, canonical isoform): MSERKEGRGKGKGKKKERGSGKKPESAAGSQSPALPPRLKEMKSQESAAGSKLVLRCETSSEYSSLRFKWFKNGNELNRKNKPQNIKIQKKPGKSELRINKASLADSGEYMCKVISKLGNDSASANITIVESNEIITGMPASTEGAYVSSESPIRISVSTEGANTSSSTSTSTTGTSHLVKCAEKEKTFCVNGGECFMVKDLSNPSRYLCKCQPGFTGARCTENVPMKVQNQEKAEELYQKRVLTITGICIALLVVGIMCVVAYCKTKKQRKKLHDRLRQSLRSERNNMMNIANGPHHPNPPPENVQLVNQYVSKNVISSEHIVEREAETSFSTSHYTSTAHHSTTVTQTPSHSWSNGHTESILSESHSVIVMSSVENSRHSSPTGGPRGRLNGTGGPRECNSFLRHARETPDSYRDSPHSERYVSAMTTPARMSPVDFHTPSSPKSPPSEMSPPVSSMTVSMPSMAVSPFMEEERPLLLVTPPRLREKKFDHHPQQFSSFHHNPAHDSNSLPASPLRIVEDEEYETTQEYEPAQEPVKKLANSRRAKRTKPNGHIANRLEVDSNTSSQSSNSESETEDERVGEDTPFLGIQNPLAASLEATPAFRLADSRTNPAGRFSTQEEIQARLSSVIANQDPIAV

Compound | composite z-score [1] | composite z-score [2] | composite z-score [3] | composite z-score [4] | composite z-score [5] | composite z-score [6] | composite z-score [7] | z-score [8] | composite z-score [9] | composite z-score [10] | composite z-score [11] | z-score [12] | z-score [13] | z-score [14] | composite z-score [15] | z-score [16] | composite z-score [17] | composite z-score [18] | composite z-score [19] | composite z-score [20]
CCN1C(C)=C(C(=O)OC)[C@@H](c2ccccc2)N2C(=O)[C@@]3(C(=O)OC)O[C@@]12[C@@H]1C(=O)CCC[C@@H]13 | -0.65 | 0.33 | -0.178 | 0.234 | -0.334 | -0.307 | 0.545 | -0.765 (inactive) | -0.183 | 0.351 | 1.12 | 0.352 (inactive) | -1.06 (inactive) | 1.8 (inactive) | -0.323 | 0.0465 (inactive) | -0.243 | 1.57 | 0.135 | 0.0173
COc1cc(Cc2cc3c(c(CCc4ccccc4)n2)[Si](C(C)C)(C(C)C)OC3)cc(OC)c1OC | -0.0934 | -0.0736 | -0.146 | -0.108 | -0.0899 | -0.35 | -0.233 | 0.311 (inactive) | 0.337 | -0.0672 | 0.735 | 0.238 (inactive) | -0.226 (inactive) | 0.0563 (inactive) | -0.244 | -1.02 (inactive) | -0.184 | 0.684 | 0.483 | 0.286
COC(=O)c1ccc(C#CC(NP(=O)(c2ccccc2)c2ccccc2)c2ccccc2)cc1 (stereo not given) | 0.301 | -0.214 | -0.108 | 0.182 | 1.87 | 1.68 | 1.36 | -0.131 (inactive) | 1.34 | 2.35 | -0.362 | -0.664 (inactive) | -11.5 (active) | 1.25 (inactive) | 3.14 | 0.0037 (inactive) | 0.594 | -0.0434 | 1.05 | 0.093
C=CCN1C(=O)[C@]2(O[C@H](CCn3cc(CCO)nn3)[C@@H]([Si](C)(C)c3ccc(OC)cc3)[C@@H]2C)c2cc(NC(=O)c3ccc(OC)cc3)ccc21 | 0.615 | 0.473 | 0.0051 | -0.0488 | 0.48 | 0.439 | 0.974 | -2.48 (inactive) | 0.479 | 0.176 | 1.25 | 1.46 (inactive) | -1.22 (inactive) | 1.81 (inactive) | 0.807 | 1.94 (inactive) | 0.205 | 1.03 | 0.527 | -0.109
COc1cc(CO)cc(I)c1O[C@H]1C=C(C(=O)NCCO)C[C@@H](NCCc2c[nH]c3ccccc23)[C@@H]1O | 0.318 | 0.52 | 0.0019 | 1.01 | 0.832 | -0.0224 | 1.01 | -0.389 (inactive) | 0.714 | -0.184 | 1.39 | 0.004 (inactive) | -12.4 (active) | -2.09 (inactive) | 0.499 | 2.12 (inactive) | 0.341 | 0.947 | 0.705 | 0.192
CO[C@]12C=C(Br)[C@@H](C[C@@H]1c1ccccc1)[C@@]1(CO1)C2=O | -0.407 | 0.215 | -0.0336 | 0.229 | 0.308 | -0.115 | -0.356 | -0.358 (inactive) | 0.0254 | 0.0274 | -0.167 | -0.0474 (inactive) | -4.38 (inactive) | -0.208 (inactive) | -0.132 | 2.43 (inactive) | -0.2 | 0.706 | 0.243 | -0.14

From PubChem BioAssay
